Results published in PubChem BioAssay (NCI).
Several values for one entry are separate records, joined by “and”; a condition that tells them apart may be missing. Identical values can stand only once. About 79,000 compounds went through this panel and 15% of them were active in at least one assay; those are over-represented in the sample as a whole. Values without a mark were called inactive. Activity calls are given as the source filed them. Rule as the data show it: active = growth inhibition above about 70%; inactive = the rest.

What was measured:
[1] = NCI Yeast Anticancer Drug Screen. Data for the rad50 strain (AID 155);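 also: 0% = growth of vehicle-only cultures of the same strain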; settings: S. cerevisiae rad50 strain growth inhibition; at 50.0 µM; stronger effect = higher value
In short: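 A DNA repair-deficient yeast mutant serves as the test organism; compound-induced growth inhibition is calculated against vehicle-treated cells.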

[2] = NCI Yeast Anticancer Drug Screen. Data for the mec2-1 strain (AID 157); settings: S. cerevisiae mec2-1 strain, at 50.0 µM, stronger effect = higher value
In short: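 Test agents were screened against the mec2-1 yeast strain, with defined DNA repair or cell cycle alteration. Growth was scored as inhibition against vehicle-only controls.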

[3] = NCI Yeast Anticancer Drug Screen. Data for the sgs1 mgt1 strain (AID 161);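 also: 0% = growth of cultures given vehicle only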; settings: S. cerevisiae sgs1 mgt1 strain, at 50.0 µM, stronger effect = higher value
In short: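 Mutant yeast exposed to compound; growth scored against vehicle-only wells.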

[4] = NCI Yeast Anticancer Drug Screen. Data for the cln2 rad14 strain (AID 165);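 also: 0% = growth equal to vehicle treated cultures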; settings: S. cerevisiae cln2 rad14 strain, at 50.0 µM, stronger effect = higher value
In short: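 Growth of compound-exposed yeast (cln2 rad14 genotype) measured and expressed as inhibition relative to vehicle.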

[5] = NCI Yeast Anticancer Drug Screen. Data for the bub3 strain (AID 167); settings: S. cerevisiae bub3 mutant strain, at 50.0 µM, stronger effect = higher value
In short: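 Inhibition values come from growth of compound-treated mutant yeast normalised to vehicle-treated controls.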

[6] = NCI Yeast Anticancer Drug Screen. Data for the mlh1 rad18 strain (AID 175); settings: S. cerevisiae mlh1 rad18 strain growth inhibition; at 50.0 µM; stronger effect = higher value
In short: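 In this whole-cell yeast screen, a strain with altered DNA damage repair is challenged with compound, and its growth is measured against matched vehicle-treated controls.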

Row | SMILES | growth inhibition [1] | growth inhibition [2] | growth inhibition [3] | growth inhibition [4] | growth inhibition [5] | growth inhibition [6]
1 | O=NNc1ccc(Cl)cn1 | -11.5% | 3.75% | 3.1% | -1.45% | -18.3% | 3.3%
2 | COc1cccc2c1C(=O)c1c(O)c3c(c(O)c1C2=O)CC(O)(C(C)=O)CC3OC1CC([N+](C)(C)C)C(O)C(C)O1 (stereo not given) | 97% (active) | 98.5% (active) | 97.9% (active) | 92.5% (active) | 98.3% (active) | 95.8% (active)
3 | CC(C)(C)C1=C(Br)C(F)(C(C)(C)C)OP1(=O)c1ccccc1 (stereo not given) | 88.7% (active) | 92.3% (active) | 90.5% (active) | 90.5% (active) | 90% (active) | 91.6% (active)
4 | CCCN=Cc1ccccc1O.CCCN=Cc1ccccc1O.[Ni] | 37.5% | 9.4% | 18.6% | -35.9% | 4.85% | 29.8%
5 | CC([NH-])C[NH-].CC([NH-])C[NH-].[Co].[NH2-].[NH2-] (stereo not given) | -10% | -6.5% | 6.15% | -41.2% | 35.2% | 18.4%
6 | COc1ccc(NC2Oc3cc4c(cc3C(c3cc(OC)c(OC)c(OC)c3)C2C)OCO4)cc1 (stereo not given) | -1.25% | 18.9% | 25.3% | -13.2% | 17.1% | 12%
7 | C1CC[N-]CC1.CC(=N\O)/C(C)=N/O.CC(=N\O)/C(C)=N/O.C[C-]=O.[Co+2] | -3.6% | 18.4% | 10.3% | 23.6% | 19% | 14.4%
8 | C[Si](C)(C)C#CC#C[Si](C)(C)C.[Ni].[Ni].[Ni].[Ni].[c-]1[c-][c-][cH-][c-]1.[c-]1[c-][c-][cH-][c-]1.[c-]1[c-][c-][cH-][c-]1.[c-]1[c-][c-][cH-][c-]1 | 11.7% | 5.5% | -5.05% | 9.2% | -2.85% | -5.85%
9 | O=C(CP(=O)(O)O)NC(CC(=O)OCc1ccccc1)C(=O)OCc1ccccc1 (stereo not given) | 12.8% and 33% | 7.65% and -0.7% | 16.9% and 20.3% | 14.9% and 12.6% | 2.05% and 1.2% | -3.4% and 3.45%
10 | CC1=C[C@H]2[C@@]3(O)[C@H](C)C[C@]4(OC(=O)C(C)C)[C@H]([C@@H]3C=C(CO)C[C@]2(O)C1=O)C4(C)C | 20.1% | 14.3% | 4.8% | 3.9% | 20.8% | 10.8%
11 | CC1N=NNN1C (stereo not given) | -1.8% | -9.7% | -2.3% | -5.9% | 8.75% | -8.65%
12 | CC1=CC(C)=Nc2ccc(C)cc2N1 | -2.65% | -0.6% | -5.95% | -2.65% | -6% | 22.2%
13 | CC(=O)Nc1ncc2ccccc2c1-c1ccc(NC(=O)CCN(CCCl)CCCl)cc1 | 84.5% (active) | -0.45% | 12.2% | -30.1% | 17.6% | -9.2%
14 | CCC(Br)C(N)=O (stereo not given) | -9.25% | 3.2% | -6.9% | -59.5% | -4.25% | -1%
15 | CC1CNC2C(=O)NC(=O)NC2N1 (stereo not given) | 3.15% | 1.95% | -10.2% | -5.25% | 5.2% | -4.7%
16 | O=S(=O)(Cl)OO/C=C\OOS(=O)(=O)Cl | 18.2% | 2.8% | 12.7% | -19.2% | 11% | -1.65%
17 | CN(C)c1c2c(=O)n(C)c(=O)n(C)c2nc2cccc[n+]12 | 21.9% | 22.9% | -5.2% | 2.9% | 5.95% | 11.6%
18 | CCC(C(=O)NC1CN2CCC1CC2)c1ccccc1 (stereo not given) | -6.25% | -23.3% | -27.4% | -3.15% | -2.6% | -13.2%

Row | SMILES | growth inhibition [1] | growth inhibition [2] | growth inhibition [3] | growth inhibition [4] | growth inhibition [5] | growth inhibition [6]
19 | CCOP(=O)(OCC)OCC | -4.1% | -12.8% | 19% | -11.8% | -1.15% | 21.7%
20 | Cc1nc2ccccc2[se]1 | -33.4% | -32.5% | -3.5% | 3.5% | 35.7% | -18.1%
21 | O=C(CC(=O)C(F)(F)C(F)(F)C(F)(F)F)c1ccco1.[Ni] | 17.2% | 3.8% | 27.9% | -9.9% | 2% | 34.6%
22 | O=C(Nc1ccc(N(CCCl)CCCl)cc1)Oc1ccc(C(=O)O)cc1 | 6.75% | 6% | 10.1% | 9.3% | 15.2% | 20.5%
23 | CN(C/C=C/CN(C)N=O)N=O | 10.1% | 2.05% | 3.75% | -16.9% | 20.4% | 1.05%
24 | [CH3][Sb]([CH3])[S]C1OC(CO)C(O)C(O)C1O (stereo not given) | -10.3% | 0.9% | 29.9% | -15.8% | 25.5% | -17.8%
25 | C/C=C/CC1(c2ccccc2)C(=O)NC(=S)NC1=O | 10.2% | -15% | 6.3% | -42.3% | -6% | 5.9%
26 | NCC#CCNCCCN1CC1 | 8.2% | 47.2% | -9.4% | 16.9% | -1.55% | -41.5%
27 | NC(=S)c1cc(N(CCCl)CCCl)c([N+](=O)[O-])cc1[N+](=O)[O-] | 22.4% | -0.25% | 8.85% | 8.85% | -11.6% | -22.5%
28 | CC1(C)CCC(C)(C)c2c1ccc(O)c2Cc1c(O)ccc2c1C(C)(C)CCC2(C)C | 3.55% | -30.8% | -39% | -17.2% | -41.2% | -6.8%
29 | CC1=C(C#N)C2(CCN(C)CC2)C(C#N)=C(C)N1 | 13.3% | 8.75% | 3.05% | -27.9% | -3% | -4.4%
30 | CC(=O)OC1OC(CS[As](C)CCO)C(OC(C)=O)C(OC(C)=O)C1OC(C)=O (stereo not given) | 12.8% | -16.9% | -15.3% | -8% | -0.85% | -9.55%
31 | CC(=O)OC[C@]12C[C@H](OC(=O)CC(C)C)C(C)=C[C@H]1O[C@@H]1[C@H](O)[C@@H](O)[C@@]2(C)[C@@]12CO2 | 83.2% (active) | 83% (active) | 83.3% (active) | 87.7% (active) | 81.9% (active) | 84.8% (active)
32 | CN(CCOC(=O)c1ccc(Br)cc1)[N+](=O)[O-] | 8.9% | 3.2% | -6.25% | 5.8% | 38.9% | 22.9%
33 | CCCN1CCC2(CC1)COCc1ccccc12 | 30.8% | 26.9% | 28.4% | 12.6% | 15.1% | 34.8%
34 | CC12CCC(=O)C=C1CCC1C2CCC2(C)C(OC(=O)C34C=CC(=O)C3C3C=CC4CC3)CCC12 (stereo not given) | 31.4% | -1.2% | 14.3% | 22.6% | -4.45% | 19.2%
35 | CN(C)CCNC(=O)c1ccc([N+](=O)[O-])c(C(C)(C)C(=O)Nc2ccc(N(CCCl)CCCl)cc2)c1 | -1% | -24.4% | 8.9% | -44.2% | -10.8% | -24.9%
